Reference: PubChem BioAssay (Tox21)
Results filed as inconclusive are left out. The source made the active and inactive calls. Unless noted, calls follow the shape of the dose curve; as a rule, active = well fitted curve in the direction sought with a large enough effect in the repeat runs; inconclusive = weak or mixed curves; inactive = no such curve, though single readings can be large; an effect the other way counts as inactive or inconclusive.

How the values were obtained:
[1] = qHTS assay to identify small molecule agonists of H2AX (AID 1224845; active = well fitted activation curve with a large enough effect in the signal ratio in the repeat runs, not every such curve was filed as active; the % refers to the signal ratio)
How it was run: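 Wild-type CHO-K1 cells plated overnight, then exposed 3 hr at 37C to compounds at 15 concentrations (0.76% DMSO). Lysed, then HTRF anti-pH2AX(S139)-cryptate/anti-H2AX-d2 detection after 24 hr at room temperature; emissions 665 and 620 nm.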

[2] = qHTS assay to identify small molecule agonists of the hypoxia (HIF-1) signaling pathway (AID 1224846; active = well fitted activation curve with a large enough effect in the signal ratio in the repeat runs, not every such curve was filed as active; the % refers to the signal ratio)
How it was run: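 Agonist mode reporter screen. ME-180 cells stably expressing bla under HRE control received test compounds in DMSO for 17 hrs (37C, 5% CO2), and beta-lactamase activity was then detected with the CCF4-AM FRET substrate.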

[3] = qHTS assay to identify small molecule antagonists of the estrogen related receptor (ERR) signaling pathway from Tox21 library (AID 1224848); also: nearly all actives have a fitted effect of over 50% in size
How it was run: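 First, 2,000 ERR cells per well were plated and held 6 h at 37 C/5% CO2. Next, compounds in DMSO were pinned in and left 18 h at 37 C. Finally, ONE-Glo was added and luminescence read after 30 min at room temperature.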

[4] = qHTS assay to identify small molecule agonists of the estrogen related receptor (ERR) signaling pathway from Tox21 library (AID 1224849; calls by dose curve; also: nearly all actives have a fitted effect of over 15% in size)
How it was run: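 Quantitative HTS in agonist format: NTP ERR cell line, compounds transferred in DMSO after 6 h plating, 18 h incubation at 37 C, ONE-Glo luminescence endpoint.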

[5] = qHTS RealTime-Glo MT Cell Viability Assay in HepG2 cells - 24 hour (AID 1224867); also: nearly all actives have a fitted effect of over 50% in size
How it was run: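 Compound treatment began 5 h after plating HepG2 cells (600/well) with NanoLuc luciferase and prosubstrate. Plates stayed at 37 C for 40 h; luminescence was captured at six time points, 0 h through 40 h.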

[6] = qHTS RealTime-Glo MT Cell Viability Assay in HEK293 cells - 32 hour (AID 1224868); also: top concentration of the series differs between compounds; nearly all actives have a fitted effect of over 50% in size
How it was run: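 Quantitative high-throughput screen of the Tox21 10K library in HEK293: cells and RealTime-Glo reagents plated together, compound added at 5 h, luminescence monitored through 40 h at 37 C.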

[7] = A CellTox Green Cytotoxicity Assay to monitor cytotoxicity in HEK293 cells - 0 hour (AID 1224869); also: nearly all actives have a fitted effect of over 50% in size
How it was run: (§1)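 Dead-cell fluorescence measured kinetically: asymmetric cyanine dye, HEK293, 600 cells/well, 5 h settle, 23 nL cpd/DMSO, 37 C, reads 0–40 h every 8 h.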

[8] = qHTS RealTime-Glo MT Cell Viability Assay in HepG2 cells - 40 hour (AID 1224870); also: nearly all actives have a fitted effect of over 50% in size
How it was run: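 HepG2 cells mixed with RealTime-Glo MT reagents (NanoLuc plus cell-permeant prosubstrate) were seeded at 600 cells/well, incubated 5 h at 37 C/5% CO2, then pinned with compounds in DMSO; nonlytic luminescence tracked viability during 40 h treatment.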

[9] = A CellTox Green Cytotoxicity Assay to monitor cytotoxicity in HEK293 cells - 40 hour (AID 1224871); also: nearly all actives have a fitted effect of over 45% in size
How it was run: as §1

[10] = qHTS assay to identify small molecule agonists of H2AX - cell viability counter screen (AID 1224847; calls by dose curve; also: top concentration of the series differs between compounds; nearly all actives have a fitted effect of over 30% in size)
How it was run: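 Read-out: CellTiter-Glo luminescence, 30 min RT. Cells: wild-type CHO-K1, 1000/well, 10% FBS, plated overnight at 37C. Treatment: 15 concentrations, 3 hr, 37C, 0.76% DMSO.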
% is scaled to controls: 0 for no effect and ±100 for the full control effect.

CCCCCCCCN1CCCC1=O
inactive: Potency [1] | outcome [2] | Potency [3] | outcome [4] | outcome [5] | Potency [6] | outcome [7] | Potency [8] | Potency [9]

[Ca+2]
inactive: Potency [1] | outcome [2] | outcome [5] | Potency [6] | outcome [7] | Potency [8] | Potency [9]

CC1OC1C1CCC2(C)OC2C1 (configuration not stated)
inactive: Potency [1] | outcome [2] | outcome [5] | Potency [6] | Potency [8] | Potency [9]

CNC(=O)Nc1ccc(Cl)c(Cl)c1
inactive: Potency [1] | outcome [2] | outcome [10] | outcome [5] | Potency [6] | Potency [8] | Potency [9]

C=CCOCC(O)CO (configuration not stated)
inactive: Potency [1] | outcome [2] | outcome [5] | Potency [6] | outcome [7] | Potency [8]

COc1ccnc(CS(=O)c2nc3cc(OC(F)F)ccc3[nH]2)c1OC (configuration not stated)
inactive: Potency [1] | outcome [2] | outcome [10] | outcome [5] | outcome [7] | Potency [8] | Potency [9]

CC(COc1ccccc1)NN (configuration not stated)
inactive: Potency [1] | outcome [2] | Potency [3] | outcome [4] | outcome [5] | Potency [6] | outcome [7] | Potency [8] | Potency [9]

CC(CO)(CO)[N+](=O)[O-]
inactive: Potency [1] | outcome [2] | outcome [5] | Potency [6] | outcome [7] | Potency [8] | Potency [9]

c1coc(CNc2ncnc3nc[nH]c23)c1
inactive: Potency [1] | outcome [2] | outcome [10] | outcome [5] | Potency [6] | Potency [8] | Potency [9]

N[C@@H](CCC(=O)O)C(=O)O
inactive: Potency [1] | outcome [2] | outcome [5] | Potency [6] | outcome [7] | Potency [8] | Potency [9]

CC(C)(C)C(=O)Oc1ccc(S(=O)(=O)Nc2ccccc2C(=O)NCC(=O)O)cc1
inactive: Potency [1] | outcome [2] | outcome [5] | Potency [6] | outcome [7] | Potency [8] | Potency [9]

CCC(=O)OCc1ccccc1
inactive: Potency [1] | outcome [2] | outcome [5] | Potency [6] | outcome [7] | Potency [8] | Potency [9]

CCCCCCCCCCOc1cc2c(=O)c(C(=O)OCC)c[nH]c2cc1OCC
inactive: activation (H2AX phosphorylation) [1] 0.376% [at 14 µM] | activation [2] 0.236% [at 7.01 µM] | activity change, negative = cytotoxicity [5] 3.75% [at 6.97 µM] | activity change, negative = cytotoxic [6] 6.41% [at 6.97 µM] | cytotoxicity [7] -0.138% [at 6.97 µM] | activity change, negative = cytotoxic [8] 0.617% [at 6.97 µM] | cytotoxicity increase [9] 0.78% [at 6.97 µM]

Nc1ccncc1N
inactive: Potency [1] | outcome [2] | outcome [5] | Potency [6] | outcome [7] | Potency [8] | Potency [9]

CN(C)CCCN(C)CCCN(C)C
inactive: Potency [1] | outcome [2] | outcome [10] | outcome [5] | Potency [6] | Potency [8] | Potency [9]

CCC(C(=O)NC(=O)NC(C)=O)c1ccccc1 (configuration not stated)
inactive: Potency [1] | outcome [2] | Potency [3] | outcome [4] | outcome [5] | Potency [6] | outcome [7] | Potency [8] | Potency [9]

Cc1nc(C2CCCCC2)c(-c2ccc(S(N)(=O)=O)c(F)c2)o1
inactive: Potency [1] | outcome [2] | Potency [3] | outcome [4] | outcome [5] | outcome [7] | Potency [8] | Potency [9]

CCCCCCCCCCCCSC
inactive: Potency [1] | outcome [2] | outcome [10] | outcome [5] | Potency [6] | Potency [8] | Potency [9]

Cc1ccc(-c2ncc(Cl)cc2-c2ccc(S(C)(=O)=O)cc2)cn1
inactive: Potency [1] | outcome [2] | outcome [10] | outcome [5] | Potency [6] | Potency [8] | Potency [9]

CC(=O)NC(=O)c1ccccc1O
inactive: Potency [1] | outcome [2] | outcome [5] | Potency [6] | outcome [7] | Potency [8] | Potency [9]

CCCCCCCCCCCCCCC(=O)O
inactive: Potency [1] | outcome [2] | outcome [5] | Potency [6] | Potency [8] | Potency [9]

CO[Si](C)(OC)c1ccccc1
inactive: Potency [1] | outcome [2] | Potency [3] | outcome [4] | outcome [5] | Potency [6] | outcome [7] | Potency [8] | Potency [9]

CCCCOC(=O)CCC(C)=O
inactive: Potency [1] | outcome [2] | outcome [5] | Potency [6] | outcome [7] | Potency [8] | Potency [9]

c1ccc2sc(SN3CCOCC3)nc2c1
inactive: Potency [1] | outcome [2] | Potency [3] | outcome [4] | outcome [5] | Potency [6] | outcome [7] | Potency [8] | Potency [9]

O=[N+]([O-])c1ccc(/C=N\O)o1
inactive: Potency [1] | outcome [2] | outcome [10] | outcome [5] | Potency [6] | Potency [8] | Potency [9]

O=C(O)CCSCCC(=O)O
inactive: Potency [1] | outcome [2] | outcome [10] | outcome [5] | Potency [6] | Potency [8] | Potency [9]

Cc1ccc(C(=O)c2ccccc2)cc1
inactive: Potency [1] | outcome [2] | outcome [5] | Potency [6] | outcome [7] | Potency [8] | Potency [9]

NC(=O)N[C@@H](CCC(=O)O)C(=O)O
inactive: Potency [1] | outcome [2] | outcome [5] | Potency [6] | outcome [7] | Potency [8] | Potency [9]

CNCCO
inactive: Potency [1] | outcome [2] | outcome [5] | Potency [6] | outcome [7] | Potency [8] | Potency [9]

Clc1cc(Cl)c(Cl)nc1Cl
inactive: Potency [1] | outcome [2] | Potency [3] | outcome [4] | outcome [5] | Potency [6] | outcome [7] | Potency [8] | Potency [9]

CCCCCC(C)N (configuration not stated)
inactive: Potency [1] | outcome [2] | outcome [10] | outcome [5] | Potency [6] | Potency [8] | Potency [9]
